Assay outcomes: PubChem, several laboratories
GC-A act = GC-A stimulated cGMP production enhancers – HEK293 GC-A cells, cGMP TR-FRET, EC30 ANP, primary screen; Atrial natriuretic peptide receptor 1 (Homo sapiens), P16066; 0% at EC30 ANP, 100% saturating ANP; activation, % at 10 µM; 370,000 tested, 0.14% active; in the data active = activation above about 40%
GC-B act = human GC-B receptor activators, primary screen, HEK293 GC-B cells, cGMP TR-FRET, EC30 CNP; Atrial natriuretic peptide receptor 2 (Homo sapiens), P20594; 0% at EC30 CNP, 100% saturating CNP; activation, % at 10 µM; 370,000 tested, 0.11% active;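 active = activation at 10 µM reaching about 35% in either raw or pattern-adjusted values, limit read from the data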
Target sequence (P20594 whole entry, looked up): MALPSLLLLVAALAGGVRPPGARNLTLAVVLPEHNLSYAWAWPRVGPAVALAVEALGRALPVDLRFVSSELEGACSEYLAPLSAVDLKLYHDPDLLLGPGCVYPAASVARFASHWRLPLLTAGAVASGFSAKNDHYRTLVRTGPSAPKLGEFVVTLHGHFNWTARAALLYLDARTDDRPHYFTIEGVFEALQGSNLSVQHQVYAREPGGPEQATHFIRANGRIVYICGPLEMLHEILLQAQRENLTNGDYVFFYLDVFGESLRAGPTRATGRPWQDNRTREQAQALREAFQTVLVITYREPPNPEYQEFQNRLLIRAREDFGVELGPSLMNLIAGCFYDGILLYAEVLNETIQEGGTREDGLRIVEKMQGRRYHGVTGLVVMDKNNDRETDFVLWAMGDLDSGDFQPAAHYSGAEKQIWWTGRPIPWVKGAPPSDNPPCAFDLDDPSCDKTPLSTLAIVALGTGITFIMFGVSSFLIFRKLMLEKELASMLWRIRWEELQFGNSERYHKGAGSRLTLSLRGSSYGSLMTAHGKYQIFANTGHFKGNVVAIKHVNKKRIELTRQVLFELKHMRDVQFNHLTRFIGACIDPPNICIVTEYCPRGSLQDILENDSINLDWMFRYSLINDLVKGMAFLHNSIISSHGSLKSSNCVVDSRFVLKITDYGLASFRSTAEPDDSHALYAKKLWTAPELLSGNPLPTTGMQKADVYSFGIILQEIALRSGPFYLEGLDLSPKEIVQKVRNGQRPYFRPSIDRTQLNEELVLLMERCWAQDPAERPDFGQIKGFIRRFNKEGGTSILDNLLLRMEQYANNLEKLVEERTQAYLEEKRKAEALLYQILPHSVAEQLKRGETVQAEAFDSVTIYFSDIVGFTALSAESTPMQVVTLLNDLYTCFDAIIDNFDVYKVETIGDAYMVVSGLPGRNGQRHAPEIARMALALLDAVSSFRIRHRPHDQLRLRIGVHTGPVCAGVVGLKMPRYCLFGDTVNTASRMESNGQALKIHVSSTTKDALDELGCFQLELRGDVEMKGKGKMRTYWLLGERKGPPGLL
Rin1 Abl inh = inhibitors of Rin1-Abl protein binding, primary screen, biochemical, TR-FRET; inhibition, % at 7.35 µM; 360,000 tested, 0.4% active; in the data active = inhibition above about 5%, passing the limit was not always enough
CaV13 FRET inh = Disruptors of the CACNA1D IQ motif to Ca2+-dependent inactivation inhibitor domain association, primary screening, Förster resonance energy transfer in intact living …. HEK cells, CFP/YFP FRET ICDI-IQ, plate reader, 10 min; percent FRET-ratio fall versus neutral wells. inhibition, % at 12.3 µM. 340,000 tested, 0.098% active. AID 743397;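 active = mean replicate inhibition of at least 30% and at least 1% of replicates passing that level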;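 also: 0% = median of the neutral control wells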
Numbers without * were called inactive; . = no result shown; + = active, no number; ! = a repeat was not active. This is a sample that favours compounds with a hit; in the whole collection about 0.67% have one here.

SMILES | GC-A act | GC-B act | Rin1 Abl inh | CaV13 FRET inh
C#CCOc1ccc(C2C(C#N)=C(N)Oc3cc(O)ccc32)cc1 (stereo not drawn) | 8 | -3 | -2 | +
CC1NC(=O)NC1CCCCCC(=O)NCCc1ccccc1 (stereo not drawn) | 2 | -1 | 83* | -6
COCc1cc(C)nc(Nc2ccccc2C)c1C#N | 0 | -2 | 0 | -9
CC(COc1ccccc1C#N)CN1CCC(C(O)(c2ccccc2)c2ccccc2)CC1 (stereo not drawn) | -27 | -15 | . | .
COC(=O)[C@]12C[C@H](CC(=O)NCCC(C)C)C(=O)N(CCc3ccc(OC)c(OC)c3)C1=C[C@H](COCc1ccccc1)O[C@@H]2C | -1 | -2 | . | .
COc1cccc(NC(=O)CN2C(=O)CSc3ccc(S(=O)(=O)N4CCOCC4)cc32)c1 | 1 | 10 | 6 | -4
CC(COc1ccc(S(C)(=O)=O)cc1)CN1CCC(C(O)(c2ccccc2)c2ccccc2)CC1 (stereo not drawn) | -18 | -20 | . | .
CC1CCN(c2nc(Cl)nc(Nc3ccc([N+](=O)[O-])cc3)n2)CC1 | 67* | 0 | -1 | 7
CCN(CC)C(=O)CC[C@H]1CC[C@]2(CCCN(c3ccccc3)C2)O1 | 5 | 1 | . | .
CC1(C)CC(=O)C(C=Nc2cccnc2/N=C/C2=C(O)CC(C)(C)CC2=O)=C(O)C1 | 3 | 1 | 0 | 129*
Cc1c(C(=O)NCc2cccc([N+](=O)[O-])c2)sc(=O)n1Cc1cccc(F)c1 | -4 | -5 | -1 | 63*
Cn1cccc1C(=O)N1CCN(S(=O)(=O)c2ccc([N+](=O)[O-])cc2)CC1 | 2 | 1 | . | .
CC1CCCCC1NC(=O)COC(=O)CN1C(=O)c2ccccc2C1=O (stereo not drawn) | -6 | -1 | 0 | -2
C=CCOC(=O)C1=C(C)NC(=S)NC1/C=C/c1ccccc1 (stereo not drawn) | 43* | -2 | -4 | -11
Nc1c(C(=O)NCc2ccccc2)sc2nc(N3CCOCC3)c3c(c12)CCCC3 | 43* | 36* | -4 | -8
O=C(Cn1nnc(-c2ccccc2)n1)OC1CCOC1=O (stereo not drawn) | 54* | 1 | 1 | .
N#CC1=C(N)Oc2cc(N)ccc2C1c1cccc(F)c1 (stereo not drawn) | 43* | -2 | -5 | -19
Cn1nnnc1SCC(=O)Nc1nc(-c2ccc(F)c(F)c2)cs1 | 42* | 0 | -1 | -3
Cc1ccc(-c2cc(C(F)F)n3ncc(C(=O)Nc4c(C)nn(Cc5c(Cl)cccc5Cl)c4C)c3n2)cc1 | -1 | -4 | 0 | -5
CCCc1nn(C)c2c(=O)[nH]c(-c3cc(S(=O)(=O)N(CCO)CCO)ccc3OCC)nc12 | 50* | 56* | -5 | -15
CCN(CC)CCCNc1nc(C)cc(COC)c1C#N | 3 | 3 | -2 | 45*
CCC(=O)c1ccc(OCC(=O)OCC(=O)N2CCc3ccccc32)cc1 | -2 | -5 | 0 | -6
C=CCN1C(C(=O)OC)CN(Cc2cn(Cc3ccc(C)cc3)nn2)CCS1(=O)=O (stereo not drawn) | -2 | 5 | . | .
Fc1ccc(-c2n[nH]c(=S)n2N=Cc2cccc(OCc3ccccc3)c2)cc1 | -5 | -4 | . | .
Cc1ccc(S(=O)(=O)CCC(=O)OCC(=O)Nc2cccc(S(=O)(=O)N3CCCCC3)c2)cc1 | 2 | 7 | -5 | 58*
SMILES | GC-A act | GC-B act | Rin1 Abl inh | CaV13 FRET inh
CC1(C)Cc2c(c(N3CCOCC3)nc3sc4c(NCc5ccco5)nnnc4c23)CS1 | 55* | 48* | 0 | .
CCCC(=O)Nc1nc2c(C)c(Cl)ccc2s1 | 43* | -3 | -1 | -1
CCOC(=O)C1CCCN(CCCc2ccccc2)C1 (stereo not drawn) | 2 | 2 | -1 | 38*!
CCCOc1ccc(C(=O)NNC(=S)NC(=O)c2ccco2)cc1 | 5 | 13 | -1 | 35*
O=C(CSc1ccccc1)NC1CCCCN(Cc2ccc(Cl)cc2)C1=O (stereo not drawn) | 0 | -1 | . | .
CC(C)c1ccc(/C=C2\Oc3c(ccc(O)c3CN3CCN(C)CC3)C2=O)cc1 | 5 | 2 | -2 | +
CCCCNC(=O)NS(=O)(=O)c1ccc(NC(=O)CSc2ncnc3scc(-c4ccc(C)cc4)c23)cc1 | -1 | -7 | . | .
COc1ccc(C2C(C#N)=C(N)Oc3cc(O)ccc32)cc1Cl (stereo not drawn) | 37 | 2 | 0 | +
